Data from PubChem BioAssay.
Results filed as inconclusive are left out. Calls of active or inactive are those of the source.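 How the source made its calls, unless noted: active means inhibition over a set limit, the all-compound mean plus 3 SD, in both replicate runs; inconclusive means over that limit in just one replicate run; inactive means at or under that limit in both runs.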

Tests used:
[1] = Her2 expression decrease, cell viability multiplex – SKBR3 breast tumor cells, AlphaScreen, ATP viability, primary screen (AID 461;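 active means Her2 level under about 52% in both replicate screens, with viability over 70% of control, limit read from the data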;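 on Her2 level: lower value means less Her2 protein in the cells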;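 on viability: percent of carrier control wells set as 100% viability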); settings: SKBR3 Her2 protein level, 18-24 h, measured here: SKBR3 viability, ATP luminescence, at 10 µM
[2] = target: Receptor tyrosine-protein kinase erbB-2 (Homo sapiens) (UniProt P04626); assay: as above; settings: 18-24 h, at 10 µM, stronger effect = lower value
Sequence of Receptor tyrosine-protein kinase erbB-2 (Homo sapiens) (P04626 whole entry, looked up): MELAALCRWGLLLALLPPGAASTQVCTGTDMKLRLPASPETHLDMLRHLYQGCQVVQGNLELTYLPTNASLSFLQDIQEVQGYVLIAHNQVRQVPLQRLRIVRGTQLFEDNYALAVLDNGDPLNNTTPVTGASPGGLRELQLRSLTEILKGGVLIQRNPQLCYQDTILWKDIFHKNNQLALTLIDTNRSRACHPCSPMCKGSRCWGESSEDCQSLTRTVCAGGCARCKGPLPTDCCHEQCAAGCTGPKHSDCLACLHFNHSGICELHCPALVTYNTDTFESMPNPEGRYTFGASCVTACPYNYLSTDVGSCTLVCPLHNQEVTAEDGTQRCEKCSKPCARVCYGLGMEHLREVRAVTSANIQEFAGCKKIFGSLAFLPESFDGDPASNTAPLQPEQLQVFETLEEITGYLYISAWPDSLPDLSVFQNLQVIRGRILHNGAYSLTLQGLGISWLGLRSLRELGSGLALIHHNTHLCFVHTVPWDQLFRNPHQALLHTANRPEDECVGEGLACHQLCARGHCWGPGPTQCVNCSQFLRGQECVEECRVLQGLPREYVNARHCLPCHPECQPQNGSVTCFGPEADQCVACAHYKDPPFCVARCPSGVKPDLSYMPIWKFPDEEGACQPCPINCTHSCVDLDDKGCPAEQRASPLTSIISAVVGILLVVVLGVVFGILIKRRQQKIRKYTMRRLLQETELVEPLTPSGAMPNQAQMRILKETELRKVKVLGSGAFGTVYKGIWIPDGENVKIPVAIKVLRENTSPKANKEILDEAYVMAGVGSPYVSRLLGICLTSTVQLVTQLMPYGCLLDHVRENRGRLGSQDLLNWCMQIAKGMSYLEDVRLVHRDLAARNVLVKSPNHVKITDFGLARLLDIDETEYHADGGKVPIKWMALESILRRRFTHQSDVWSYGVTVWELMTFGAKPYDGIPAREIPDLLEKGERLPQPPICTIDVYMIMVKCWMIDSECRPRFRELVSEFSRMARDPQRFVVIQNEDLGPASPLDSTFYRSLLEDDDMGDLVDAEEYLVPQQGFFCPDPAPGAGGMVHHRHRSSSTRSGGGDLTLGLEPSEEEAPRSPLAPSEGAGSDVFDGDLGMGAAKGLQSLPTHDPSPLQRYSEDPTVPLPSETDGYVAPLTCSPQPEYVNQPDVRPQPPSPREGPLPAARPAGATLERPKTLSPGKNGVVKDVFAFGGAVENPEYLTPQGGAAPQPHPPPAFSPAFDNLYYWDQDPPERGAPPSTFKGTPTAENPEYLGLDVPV

[3] = reduced viability of SK-BR-3 breast cancer cells – cell-based, 24 h, human, pilot screen (AID 572;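 active means viability at or below 10% of carrier control in both of two separate runs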;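 further: compound exposure lasted between 18 and 24 h rather than exactly 24 h; 100% = carrier-treated control wells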); settings: SK-BR-3 viability, CellTiter-Glo luminescence, at 10 µM, stronger effect = lower value
[4] = HUVEC growth inhibition – cell-based, human, primary screen (AID 575;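 active means viability at or below 30% in both replicate assays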;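 further: 100% = median of untreated cell wells with 0.1% DMSO on each plate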); settings: HUVEC proliferation, CellTiter-Glo luminescence, 72 h; at 10 µM; stronger effect = lower value
[5] = H69AR cell proliferation blockers – human, duplicate replicates, primary screen (AID 580;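 active means viability at or under a set limit in both replicates, limit being median viability minus 3 SD, cut at about 48% in these data, passing the limit was not always enough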;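 further: 100% = mean luminescence of untreated wells and 0% = no signal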); settings: H69AR lung tumor cells viability, ATP luminescence, 72 h; at 10 µM; stronger effect = lower value
[6] = MRP1 drug-resistance reversers in H69AR cells – cell-based, doxorubicin co-treatment, pilot screen (AID 601;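 active means viability loss from added drug above about 55%, and viability with drug at most 40%, in both replicates, limit read from the data, passing the limit was not always enough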); settings: CellTiter-Glo, 72 h, at 10 µM; for differential viability (reversal): stronger effect = higher value
[7] = yeast transport mutant growth inhibition pilot in 384-well plates, post-Golgi transport modulator project (AID 636; in the data active means inhibition above about 31%); settings: absorbance 615 nm, about 18 h, stronger effect = higher value
[8] = growth suppression of yeast trafficking mutant, preliminary HTS, modulators of trafficking downstream of Golgi apparatus project, 1536-format plate, OD 615 nm (AID 637; in the data active means inhibition above about 30%); settings: yeast transport mutant growth, absorbance 615 nm, 18 h; stronger effect = higher value
[9] = S. cerevisiae growth inhibition in permissive medium (OD615), pilot counter-assay for S. cerevisiae lifespan shortening project, permissive growth control (AID 705;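 active means growth inhibition above 25% in both replicates, a cutoff set 3 SD above the mean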); settings: OD615, 24 h, at 10 µM, stronger effect = higher value
[10] = S. cerevisiae growth inhibition in restrictive medium, OD615, pilot screen, restrictive growth control, yeast lifespan reduction project (AID 706;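 active means growth inhibition above a set limit, 3 SD over mean compound inhibition, in both replicates, cut at about 43% in these data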;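 further: modified DeaD lifespan yeast strain shifted to restrictive glucose medium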); settings: OD615, 48 h, at 10 µM, stronger effect = higher value
[11] = doxorubicin toxicity protection in MRP-1 cells – H69AR cells, CellTiter-Glo, duplicate, MRP-1 activator project, pilot screen (AID 807;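 active means viability increase at or above a cutoff of the median across tested compounds plus 3 SD, cut at about 8.5% in these data, passing the limit was not always enough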;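 further: compound pretreatment 18-22 h then 72 h combined with doxorubicin; 0% = doxorubicin alone and 100% = vehicle without doxorubicin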); settings: H69AR viability with doxorubicin, CellTiter-Glo luminescence; at 10 µM; stronger effect = higher value
[12] = viability of HCT116 without oncogenic beta-catenin – human colon tumor cells, pilot screen (AID 823;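 active means cell viability at or below a set limit in both duplicate runs, the limit being the all-compound median minus 4 SD, cut at about 23% in these data, passing the limit was not always enough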;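 further: 0% = wells killed by 20 µM Hyamine and 100% = untreated DMSO cell wells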); settings: HCT116 beta-catenin knockout viability, CellTiter-Glo, 60 h; at 10 µM; stronger effect = lower value
[13] = viability of PTEN-null HCT116 cells – cell-based, HCT116 clonal line, CellTiter-Glo, pilot screen (AID 824;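 active means viability at or below 27.92% in each of two runs, the all-compound median minus 4 SD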;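 further: 0% = 20 µM Hyamine control and 100% = vehicle cell control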); settings: HCT116 PTEN-deleted viability, 60 h, at 10 µM, stronger effect = lower value
[14] = RAM pathway blockade in budding yeast – dse1pr::URA3 reporter, 5-FOA selection, pilot screen (AID 869);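 further: 0% = DMSO wells with no growth and 100% = 10 µM 1-NA-PP1 with full growth; RAM network block rescues cells from 5-FOA so hits raise OD615 growth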; settings: S. cerevisiae dse1pr::URA3 5-FOA growth, OD615, 2 d; at 10 µM; stronger effect = higher value; strain carries analog-sensitive mutant Cbk1 kinase
[15] = RAM signaling pathway blockade in yeast – S. cerevisiae, Pdr1DBD-CYC8 efflux-inhibited sensitized strain, primary screen (AID 1298;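 active means RAM network inhibition above 8.4% in each of two replicates, 3 SD over the compound average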;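 further: 0% = DMSO untreated cells without growth and 100% = 10 µM 1-NA-PP1 full growth; higher means more yeast growth rescued from 5-FOA killing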); settings: S. cerevisiae cbk1-as DSE1-URA3 strain, 5-FOA growth OD615, 2 d; at 50 µM; stronger effect = higher value
[16] = H69AR cells + 2 uM doxorubicin, measured here: viability with 2 uM doxorubicin, stronger effect = lower value
[17] = H69AR cells, compound alone cytotoxicity

SMILES | viability [1] [%] | Her2 level [2] | viability [3] | viability [4] | viability [5] | differential viability (reversal) ([6]; H69AR cells + 2 uM doxorubicin) | viability [6, 16] [%] | viability [6, 17] [%] | inhibition [7] | inhibition [8] | growth inhibition [9] | growth inhibition [10] | viability increase [11] | viability [12] | viability [13] | inhibition [14] | RAM network inhibition [15]
O=C(CC1Oc2ccc(Cl)cc2NC1=O)NC1CCCCCC1 (stereo not given) | 92.5 | 87.5% (inactive) | 92.5% (inactive) | 78.1% (inactive) | 88% (inactive) | -3.67% (inactive) | 91.6 | 88 | -1.47% (inactive) | 2.13% (inactive) | -4.77% (inactive) | -8.75% (inactive) | -1.05% (inactive) | 102% (inactive) | 102% (inactive) | 3.56% (inactive) | 4.95% (inactive)
CC(C)NC(=O)c1ccc2c(c1)nnn2C | 94 | 84% (inactive) | 94% (inactive) | 87.6% (inactive) | 99.4% (inactive) | 0.56% (inactive) | 98.8 | 99.4 | -4.05% (inactive) | -4.92% (inactive) | -7.61% (inactive) | -12.3% (inactive) | 0.39% (inactive) | 106% (inactive) | 105% (inactive) | 2% (inactive) | 1.32% (inactive)
CCN1C(=C2C(=O)c3ccccc3C2=O)C=Cc2ccccc21 | 96.5 | 97% (inactive) | 96.5% (inactive) | 92.6% (inactive) | 93.4% (inactive) | -0.49% (inactive) | 93.9 | 93.4 | 0.64% (inactive) | -8% (inactive) | -23.3% (inactive) | -27.6% (inactive) | -1.18% (inactive) | 105% (inactive) | 95.1% (inactive) | 1.86% (inactive) | -0.72% (inactive)
CN1CCN(CC(=O)N2c3ccccc3C(C)(c3ccccc3)CC2(C)C)CC1 (stereo not given) | 87 | 103% (inactive) | 87% (inactive) | 78.8% (inactive) | 65.8% (inactive) | -31.3% (inactive) | 97.1 | 65.8 | -0.38% (inactive) | 2% (inactive) | -9.57% (inactive) | -2.67% (inactive) | -6.54% (inactive) | 49.1% (inactive) | 50.7% (inactive) | 0.685% (inactive) | 1.99% (inactive)
O=C(Nc1ccncc1)C1CCCN(S(=O)(=O)c2cccc3cccnc23)C1 (stereo not given) | 84.5 | 104% (inactive) | 84.5% (inactive) | 63% (inactive) | 17.4% (active) | -58.8% (inactive) | 76.2 | 17.4 | -7.07% (inactive) | 3.33% (inactive) | -10.3% (inactive) | -4.11% (inactive) | -6.31% (inactive) | 19.9% (active) | 23.8% (active) | 1.59% (inactive) | 2.56% (inactive)
CC1(C)Oc2ccc3ccc(=O)oc3c2C(N2CCCCC2)C1O (stereo not given) | 103 | 94% (inactive) | 103% (inactive) | 89.6% (inactive) | 92.6% (inactive) | 7.25% (inactive) | 85.3 | 92.6 | -0.52% (inactive) | -4.33% (inactive) | -4.78% (inactive) | -7.54% (inactive) | -2.43% (inactive) | 101% (inactive) | 98.2% (inactive) | 1.49% (inactive) | 2.29% (inactive)
CC(=O)OC1c2ccccc2C(=O)N1Cc1ccccc1Cl (stereo not given) | 93.5 | 92.5% (inactive) | 93.5% (inactive) | 91.3% (inactive) | 88.5% (inactive) | -2.26% (inactive) | 90.8 | 88.5 | -5.87% (inactive) | -4.83% (inactive) | -1.57% (inactive) | 5.51% (inactive) | -3.19% (inactive) | 74.6% (inactive) | 91.5% (inactive) | 0.06% (inactive) | 5.73% (inactive)
N#CCCN1CCN(S(=O)(=O)c2ccc(S(=O)(=O)NC3CCCC3)cc2)CC1 | 88.5 | 124% (inactive) | 88.5% (inactive) | 99.3% (inactive) | 107% (inactive) | 33.5% (inactive) | 73.1 | 107 | -3.46% (inactive) | -8% (inactive) | -9.39% (inactive) | -4.06% (inactive) | -0.87% (inactive) | 101% (inactive) | 100% (inactive) | 2.69% (inactive) | 3.21% (inactive)
CCN1CCN(c2nc3c(c(=O)[nH]c(=O)n3C)n2CCSc2nc3ccccc3s2)CC1 | 95.5 | 95% (inactive) | 95.5% (inactive) | 115% (inactive) | 88.6% (inactive) | -8.44% (inactive) | 97.1 | 88.6 | -1.73% (inactive) | 4% (inactive) | 1.81% (inactive) | -6% (inactive) | -1.2% (inactive) | 96.9% (inactive) | 91.4% (inactive) | 0.9% (inactive) | -0.84% (inactive)
O=C(NCCCN1CCOCC1)c1cc(-c2ccc(O)cc2)on1 | 100 | 87.5% (inactive) | 100% (inactive) | 83.7% (inactive) | 94.8% (inactive) | 5.84% (inactive) | 89 | 94.8 | -6.4% (inactive) | -4% (inactive) | -9.88% (inactive) | -16.8% (inactive) | -6.65% (inactive) | 92.3% (inactive) | 93.7% (inactive) | -0.505% (inactive) | 0.12% (inactive)
CC(=O)Nc1cc(N2C(=O)CCC2=O)ccc1Cl | 93 | 97% (inactive) | 93% (inactive) | 110% (inactive) | 103% (inactive) | 12.4% (inactive) | 90.5 | 103 | 0.4% (inactive) | 6.45% (inactive) | -10.2% (inactive) | -12.5% (inactive) | -1.29% (inactive) | 102% (inactive) | 103% (inactive) | 1.19% (inactive) | 1.88% (inactive)
Cc1cccc(-n2ncc3c(N4CCC5(CC4)OCCO5)ncnc32)c1 | 106 | 92.5% (inactive) | 106% (inactive) | 76% (inactive) | 42.6% (active) | -11.1% (inactive) | 53.8 | 42.6 | -4.4% (inactive) | -9.33% (inactive) | -2.87% (inactive) | -15.6% (inactive) | -7.22% (inactive) | 78% (inactive) | 59.5% (inactive) | 1.75% (inactive) | 3.86% (inactive)
O=C(c1ccc(Br)cc1)N1CCN(S(=O)(=O)c2ccccc2)CC1 | 113 | 120% (inactive) | 113% (inactive) | 103% (inactive) | 92.6% (inactive) | -2.33% (inactive) | 94.9 | 92.6 | 3.33% (inactive) | 2.33% (inactive) | 4.02% (inactive) | 11.1% (inactive) | -1.15% (inactive) | 84.7% (inactive) | 90.4% (inactive) | 1.71% (inactive) | 1.8% (inactive)
Cc1ccc(-c2noc(CN3CCN(c4ccccc4F)CC3)n2)cc1 | 89.5 | 95.5% (inactive) | 89.5% (inactive) | 121% (inactive) | 92.5% (inactive) | -3.02% (inactive) | 95.5 | 92.5 | 1.87% (inactive) | -1.5% (inactive) | 1.99% (inactive) | -1.21% (inactive) | -2.06% (inactive) | 93.3% (inactive) | 92.4% (inactive) | -0.38% (inactive) | 3.79% (inactive)
COC(=O)C1=C(N)OC2=C(C(=O)CCC2)C1c1cccs1 (stereo not given) | 110 | 85% (inactive) | 110% (inactive) | 93.7% (inactive) | 101% (inactive) | 17.8% (inactive) | 83.2 | 101 | -4.19% (inactive) | 4.1% (inactive) | -2.24% (inactive) | -6.3% (inactive) | -2.89% (inactive) | 94.9% (inactive) | 92.9% (inactive) | 2.75% (inactive) | 4.64% (inactive)
CCOC(=O)c1cc2c(=O)n3ccccc3nc2n(Cc2ccccc2)c1=N | 77 | 75.5% (inactive) | 77% (inactive) | 84.2% (inactive) | 83.8% (inactive) | -4.5% (inactive) | 88.3 | 83.8 | -4.86% (inactive) | -3.28% (inactive) | -1.11% (inactive) | -8.62% (inactive) | -3.3% (inactive) | 77.1% (inactive) | 71.1% (inactive) | 2.4% (inactive) | 0.09% (inactive)
O=C(O)C1CC=CCC1C(=O)Nc1cccc(F)c1 (stereo not given) | 94 | 94% (inactive) | 94% (inactive) | 88.1% (inactive) | 87.1% (inactive) | -1.18% (inactive) | 88.3 | 87.1 | -2.99% (inactive) | -5.17% (inactive) | -1.99% (inactive) | -0.35% (inactive) | -0.78% (inactive) | 102% (inactive) | 100% (inactive) | 1.86% (inactive) | 1.15% (inactive)
N#Cc1nc(COc2ccccc2Cl)oc1N1CCCCCC1 | 96.5 | 104% (inactive) | 96.5% (inactive) | 79.6% (inactive) | 93.1% (inactive) | -3.75% (inactive) | 96.9 | 93.1 | -3.6% (inactive) | -3.17% (inactive) | 7.94% (inactive) | 6.52% (inactive) | 2.96% (inactive) | 98.7% (inactive) | 87.5% (inactive) | 2.3% (inactive) | 5.67% (inactive)
Cn1cc(Cl)c(C(=O)N(Cc2ccccc2)c2ccccn2)n1 | 98 | 116% (inactive) | 98% (inactive) | 101% (inactive) | 92.2% (inactive) | -1.01% (inactive) | 93.2 | 92.2 | 1.33% (inactive) | 2.33% (inactive) | -8.19% (inactive) | -1.84% (inactive) | -0.96% (inactive) | 93.3% (inactive) | 94.7% (inactive) | 1.62% (inactive) | 7.22% (inactive)
O=C1C/C(=C/NCc2ccccc2)C(=O)N1 | 93 | 111% (inactive) | 93% (inactive) | 95.5% (inactive) | 97.2% (inactive) | -4.96% (inactive) | 102 | 97.2 | 2.08% (inactive) | -9% (inactive) | -6.49% (inactive) | 0.205% (inactive) | 0.43% (inactive) | 99.7% (inactive) | 102% (inactive) | 1.04% (inactive) | 2.77% (inactive)
